Assay [1] in a line: qHTS assay to identify small molecule agonists of the RXR signaling pathway - cell viability counter screen (AID 1159529).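 Further: HEK 293T cells carrying an RXR-alpha UAS beta-lactamase reporter; series mostly up to about 77 µM; nearly all actives have a fitted effect of over 50% in size.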 Summed up:
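Counter screen: CellTiter-Glo luminescence. Cells: RXR-alpha-UAS-bla HEK 293T. Medium: 2% charcoal-stripped FBS. Treatment: 16 h, 37 C. Reagent incubation: 30 min, RT.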

Assay [2] can be described thus: qHTS assay to identify small molecule antagonists of the retinoid acid receptor (RAR) signaling pathway - cell viability counter screen (AID 1159551). Further: nearly all actives have a fitted effect of over 35% in size. The essentials:
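Luminescent ATP quantitation (CellTiter-Glo) gave cell viability in C3RL4 cells exposed to test chemicals for 6 h at 37 C alongside 1 uM final retinol.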

A short description of assay [3]: qHTS assay to identify small molecule antagonists of the estrogen related receptor (ERR) signaling pathway from Tox21 library - cell viability counter screen (AID 1224834). Further: nearly all actives have a fitted effect of over 30% in size. Further: potency means the concentration at half of the fitted maximal effect. Summed up: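 Fluorescence from CellTiter-Fluor gives the viability read-out, taken 30 min after reagent addition. Before that, ERR cells seeded 6 h earlier were incubated with compounds for 17.5 h at 37 C.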

Assay [4] has as its target Luciferin 4-monooxygenase (Photinus pyralis) (UniProt P08659). The assay is described as follows: qHTS assay to identify small molecule inhibitors of firefly luciferase (AID 1224835). Further: nearly all actives have a fitted effect of over 25% in size. Further: potency means the concentration at half of the fitted maximal effect. The essentials: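 Inhibition of purified Photinus luciferase is measured by luminescence. Substrate levels (D-luciferin, ATP) sit at their KM values. Each compound is tested in a concentration series.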

Assay [5] in a line: qHTS assay to identify small molecule antagonists of the constitutive androstane receptor (CAR) signaling pathway - cell viability counter screen (AID 1224837). Further: series mostly up to about 92 µM; nearly all actives have a fitted effect of over 45% in size. Summed up: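 HepG2-CYP2B6-hCAR cells, 2500/well, 4 hr pre-incubation; compound titration, 15 conc.; CITCO 50 nM final; 23 hr, 37 C/5% CO2; CellTiter-Fluor, fluorescence intensity.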
Assay [6] is described as follows: qHTS assay to identify small molecule antagonists of the estrogen related receptor signaling pathway with the pleiotropic PPARgamma coactivator (PGC) from Tox21 10K library - cell viability counter screen (AID 1224840; active means well fitted cell-killing curve with a large enough effect in the repeat runs, not every such curve was filed as active; further: nearly all actives have a fitted effect of over 40% in size). The essentials:
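PGC/ERR cells, 2,000/well; 6 h pre-incubation 37 C/5% CO2; cpd in DMSO via pin tool; 17.5 h 37 C; CellTiter-Fluor, 30 min; fluorescence.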

Assay [7] in a line: qHTS assay to identify small molecule antagonists of the estrogen related receptor signaling pathway with the pleiotropic PPARgamma coactivator (PGC) from Tox21 10K library (AID 1224841; call rule not given here; further: actives are mostly falling curves and most rising ones were filed inactive; nearly all actives have a fitted effect of over 50% in size; further: potency means the concentration at half of the fitted maximal effect). The essentials:
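PGC/ERR cell line, 2,000 cells/well; 6 h pre-incubation 37 C/5% CO2; compounds (DMSO) pinned in; 18 h, 37 C; One-Glo, 30 min RT; luminescence.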

The nature of assay [8]: qHTS assay to identify small molecule agonists of the estrogen related receptor signaling pathway with the pleiotropic PPARgamma coactivator (PGC) from Tox21 10K library (AID 1224842). Further: nearly all actives have a fitted effect of over 15% in size. The essentials: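 Luminescence from One-Glo (30 min, room temperature) measured after PGC/ERR cells had 18 h at 37 C with pinned compound (23 nL in DMSO). Cells had been seeded at 2,000 per well and pre-incubated 6 h.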

Assay [9] in a line: qHTS assay to identify small molecule agonists of the constitutive androstane receptor (CAR) signaling pathway - cell viability counter screen (AID 1224836). Further: nearly all actives have a fitted effect of over 45% in size. Further: potency means the concentration at half of the fitted maximal effect. The essentials:
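Double-stable HepG2 hepatoma cells (hCAR plus CYP2B6-2.2kb) are treated for 23 h at 37 C with test compounds in 15-point concentration series. PK11195 at 0.75 uM final is co-added. Cell viability is quantified by CellTiter-Fluor.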

Assay [10] has as its target Nuclear receptor subfamily 1 group I member 3 (Homo sapiens) (UniProt Q14994). The assay is described as follows: qHTS assay to identify small molecule antagonists of the constitutive androstane receptor (CAR) signaling pathway (AID 1224838).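 Further: HepG2 cells stably expressing hCAR with CYP2B6 luciferase reporter stimulated by CITCO; nearly all actives have a fitted effect of over 40% in size.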 Summed up:
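HepG2-CYP2B6-hCAR cells; 4 h pre-incubation; cpd (15 conc) + CITCO 50 nM final; 24 h, 37 C/5% CO2; ONE-Glo, luminescence.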

The target in assay [11] is Thyrotropin receptor (Homo sapiens) (UniProt P16473). The assay can be described thus: qHTS assay to identify small molecule agonists of the thyroid stimulating hormone receptor (TSHR) signaling pathway (AID 1224843; calls by dose curve; further: nearly all actives have a fitted effect of over 45% in size). The essentials:
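HEK293 cells stably bearing the thyrotropin receptor were plated at 800 cells/well and challenged with compound (30 min, RT). Accumulated cAMP was quantified via cAMP-d2 competing for cryptate-tagged antibody.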

For assay [12], the target named is Nuclear receptor subfamily 1 group I member 3 (Homo sapiens) (UniProt Q14994). The assay is described as follows: qHTS assay to identify small molecule agonists of the constitutive androstane receptor (CAR) signaling pathway (AID 1224839).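 Further: HepG2 cells stably carrying human CAR and a CYP2B6 luciferase reporter; series mostly up to about 92 µM; nearly all actives have a fitted effect of over 15% in size.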 Summed up:
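Readout: firefly luciferase luminescence via ONE-Glo. System: HepG2 double-stable for hCAR and CYP2B6-2.2kb. Conditions: 15-point compound titration, PK11195 at 0.75 uM final, 24 h incubation.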

Inconclusive results are not listed. Calls of active or inactive are those of the source. Unless noted, the call rests on the fitted dose curve; in most records, active means well fitted curve in the direction sought with a large enough effect in the repeat runs; inconclusive means weak or mixed curves; inactive means no such curve, though single readings can be large; an effect the other way counts as inactive or inconclusive.

Thyrotropin receptor (Homo sapiens), sequence (P16473 whole entry, looked up): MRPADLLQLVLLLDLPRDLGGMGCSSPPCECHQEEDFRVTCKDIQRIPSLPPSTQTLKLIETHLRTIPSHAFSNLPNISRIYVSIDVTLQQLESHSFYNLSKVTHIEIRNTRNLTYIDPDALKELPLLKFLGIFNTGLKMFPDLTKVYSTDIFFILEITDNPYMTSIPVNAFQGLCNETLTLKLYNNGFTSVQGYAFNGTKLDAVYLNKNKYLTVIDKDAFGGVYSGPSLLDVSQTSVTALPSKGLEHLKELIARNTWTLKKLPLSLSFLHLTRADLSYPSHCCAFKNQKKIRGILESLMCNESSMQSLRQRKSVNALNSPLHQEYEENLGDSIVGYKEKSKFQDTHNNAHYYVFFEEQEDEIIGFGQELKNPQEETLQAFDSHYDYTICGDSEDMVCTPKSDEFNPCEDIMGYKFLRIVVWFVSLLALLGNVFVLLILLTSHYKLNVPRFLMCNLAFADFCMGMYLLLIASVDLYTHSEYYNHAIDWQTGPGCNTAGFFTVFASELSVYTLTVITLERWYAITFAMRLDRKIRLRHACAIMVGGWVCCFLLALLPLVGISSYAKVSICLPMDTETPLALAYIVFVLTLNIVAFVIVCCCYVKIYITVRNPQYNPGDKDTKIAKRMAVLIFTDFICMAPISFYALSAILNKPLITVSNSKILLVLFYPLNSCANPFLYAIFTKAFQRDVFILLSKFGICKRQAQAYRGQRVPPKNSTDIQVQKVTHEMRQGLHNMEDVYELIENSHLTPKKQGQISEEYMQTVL
Luciferin 4-monooxygenase (Photinus pyralis), sequence (P08659 whole entry, looked up): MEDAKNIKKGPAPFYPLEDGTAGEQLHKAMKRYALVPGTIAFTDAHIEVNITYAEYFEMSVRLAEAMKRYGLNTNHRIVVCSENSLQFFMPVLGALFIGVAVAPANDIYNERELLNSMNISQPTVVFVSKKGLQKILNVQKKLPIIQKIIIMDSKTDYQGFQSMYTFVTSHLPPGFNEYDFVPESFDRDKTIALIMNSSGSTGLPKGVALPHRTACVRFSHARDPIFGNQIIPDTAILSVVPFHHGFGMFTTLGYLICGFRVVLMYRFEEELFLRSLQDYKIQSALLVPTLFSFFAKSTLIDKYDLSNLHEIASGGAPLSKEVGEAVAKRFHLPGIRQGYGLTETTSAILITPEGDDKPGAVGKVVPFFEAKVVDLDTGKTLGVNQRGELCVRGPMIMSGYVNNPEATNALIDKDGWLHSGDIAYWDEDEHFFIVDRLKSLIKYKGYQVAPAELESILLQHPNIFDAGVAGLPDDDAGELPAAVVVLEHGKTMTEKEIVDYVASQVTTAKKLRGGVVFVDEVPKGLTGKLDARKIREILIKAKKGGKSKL
Nuclear receptor subfamily 1 group I member 3 (Homo sapiens), sequence (Q14994 whole entry, looked up): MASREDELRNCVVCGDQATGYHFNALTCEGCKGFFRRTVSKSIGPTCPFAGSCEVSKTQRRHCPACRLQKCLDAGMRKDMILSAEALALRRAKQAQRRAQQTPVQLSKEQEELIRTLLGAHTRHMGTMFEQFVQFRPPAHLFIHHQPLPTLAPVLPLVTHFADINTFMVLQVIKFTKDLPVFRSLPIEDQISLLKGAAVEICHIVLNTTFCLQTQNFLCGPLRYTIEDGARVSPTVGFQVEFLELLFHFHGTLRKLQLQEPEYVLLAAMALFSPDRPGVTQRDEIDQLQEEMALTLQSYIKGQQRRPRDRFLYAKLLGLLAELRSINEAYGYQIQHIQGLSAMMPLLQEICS

As for `CC(C)=CC1C(C(=O)OC(C#N)c2cccc(Oc3ccccc3)c2)C1(C)C` (stereo not drawn), the Potency entry in [1], in [2], in [3], in assay [4], in assay [5] and in [6] was “inactive” in each case. Besides, the Potency entry in assay [7] and in assay [8] was “inactive” throughout.

In the case of `Clc1ccc(C(Cl)(Cl)Cl)cc1Cl`, the Potency result in assay [1], in [2], in assay [3], in assay [4], in [9] and in assay [10] was “inactive” in each case. Also, the Potency result in assay [6] is “inactive”.

Regarding `[C-]1=CC=CC1.[Cl][Zr+2][Cl].c1cc[cH-]c1`, the Potency entry in [1], in [2], in assay [3], in [9], in [5] and in assay [6] was “inactive” each time.

As to `CCN(CC)CCN1C(=O)CN=C(c2ccccc2F)c2cc(Cl)ccc21`, the Potency result in assay [1], in assay [2], in [3], in assay [4], in [5] and in [6] was “inactive” throughout. Also, the Potency entry in assay [7] and in assay [8] was “inactive” in each case.

For the compound `CC(=O)[O-].CC(=O)[O-].O.O.[Zn+2]`, the Potency entry in assay [1], in assay [2], in [3], in [9], in assay [5] and in assay [6] was “inactive” throughout.

In the case of `COc1ccc2c(c1OC)C(=O)O[C@@H]2[C@H]1c2cc3c(cc2CCN1C)OCO3`, the Potency entry in assay [1], in [2], in [4] and in [10] was “inactive” each time. Besides, the figures for the Potency in [3] and in [9] were 9.59 µM (active) and 7.62 µM (active), respectively.

As for `CCCCn1cc[n+](C)c1` (tested in a mixture with another compound), the Potency result in assay [1], in [2], in [3], in [9] and in assay [6] was “inactive” throughout.

Take `C1=CCC=C1`: the Potency result in assay [1], in assay [2], in [3] and in assay [6] was “inactive” in each case.

Consider `CC(=O)[O-].CC(=O)[O-].O.O.O.[Pb+2]`, for which the Potency entry in [1], in assay [2], in [3], in assay [9], in assay [5] and in assay [6] was “inactive” each time.

As to `CNC(C)(C)Cc1ccccc1`, the Potency result in assay [1], in assay [2], in assay [3], in assay [4], in assay [9] and in [5] was “inactive” throughout. Further, the Potency entry in assay [10], in assay [6] and in [11] was “inactive” in each case.

With `[O-][Cl+3]([O-])([O-])O`, the Potency result in [1], in [2], in assay [3], in [4], in [9] and in [5] was “inactive” in each case. In assay [6], the Potency result was “inactive”.

As to `CCOP(=O)(OCC)Oc1cc(C)nc(C(C)C)n1`, the Potency entry in assay [1], in assay [2], in assay [3], in [4], in [5] and in [6] was “inactive” throughout. Moreover, the Potency result in assay [7] and in assay [8] was “inactive” each time.

Turning to `O=c1c2ccccc2c(=O)c2c1cc(Cl)c1[nH]c3c([nH]c12)c(Cl)cc1c(=O)c2ccccc2c(=O)c13`, the Potency result in [1], in assay [2], in assay [3], in assay [9], in [10] and in assay [12] was “inactive” each time. In addition, the Potency entry in assay [6] and in assay [8] was “inactive” in each case. In addition, in [4], the Potency is 56.4 µM (active).

Turning to `CO/N=C(/C1=NOCCO1)c1ccccc1Oc1ncnc(Oc2ccccc2Cl)c1F`, the Potency entry in assay [1], in assay [2], in [4] and in [10] was “inactive” in each case. For the same compound, in [3], the Potency is 27.3 µM (active).

With `CNC(=O)O/N=C(\C)C(C)S(C)(=O)=O` (stereo not drawn), the Potency entry in [1], in assay [2], in assay [4], in [9], in [5] and in assay [6] was “inactive” throughout. Besides, the Potency result in assay [7], in assay [8] and in assay [11] was “inactive” in each case.

Regarding `N#Cc1c[nH]cc1-c1cccc2c1OC(F)(F)O2`, the Potency entry in [1], in [2], in [4], in assay [9], in [5] and in [8] was “inactive” in each case. The Potency in assay [7] is 19.3 µM (active).

As to `Nc1cc(Cl)ccc1Cl`, the Potency entry in assay [1], in assay [2], in [4], in [9], in assay [5] and in assay [10] was “inactive” throughout. Moreover, the Potency entry in assay [12], in assay [6], in assay [7], in [8] and in assay [11] was “inactive” each time.

As for `Clc1ccc(C2(Cn3cncn3)OCCO2)c(Cl)c1`, the Potency result in [1], in [2], in assay [3], in assay [4], in [5] and in [10] was “inactive” throughout. The Potency entry in assay [12], in assay [6], in [7], in assay [8] and in assay [11] was “inactive” in each case.

Regarding `CN1CCc2cc3c(cc2C1O)OCO3` (stereo not drawn), the Potency entry in [1], in [2], in assay [4], in assay [10], in assay [7] and in assay [8] was “inactive” in each case.

Values taken from PubChem BioAssay (Tox21).
